# For some assays here: Entries with a potency or affinity are not part of this list.
# Key:
# Design in all cases: scale not given: direction of the effect not stated beside the values
# [1] = molecular target: Protein translocase subunit SecA (Escherichia coli (strain K12)) (UniProt P10408); test: Assay to Identify E. coli SecA ATPase Inhibitors; format: functional; settings: 30 µM
# [2] = molecular target: T1, Ubiquitin-activating enzyme e1, putative (Leishmania donovani (strain BPK282A1)) (UniProt E9BSI1); test: Leishmania donovani Ubiquitin Activating Enzyme (LdE1); format: functional; settings: 30 µM
# T1 sequence (whole entry): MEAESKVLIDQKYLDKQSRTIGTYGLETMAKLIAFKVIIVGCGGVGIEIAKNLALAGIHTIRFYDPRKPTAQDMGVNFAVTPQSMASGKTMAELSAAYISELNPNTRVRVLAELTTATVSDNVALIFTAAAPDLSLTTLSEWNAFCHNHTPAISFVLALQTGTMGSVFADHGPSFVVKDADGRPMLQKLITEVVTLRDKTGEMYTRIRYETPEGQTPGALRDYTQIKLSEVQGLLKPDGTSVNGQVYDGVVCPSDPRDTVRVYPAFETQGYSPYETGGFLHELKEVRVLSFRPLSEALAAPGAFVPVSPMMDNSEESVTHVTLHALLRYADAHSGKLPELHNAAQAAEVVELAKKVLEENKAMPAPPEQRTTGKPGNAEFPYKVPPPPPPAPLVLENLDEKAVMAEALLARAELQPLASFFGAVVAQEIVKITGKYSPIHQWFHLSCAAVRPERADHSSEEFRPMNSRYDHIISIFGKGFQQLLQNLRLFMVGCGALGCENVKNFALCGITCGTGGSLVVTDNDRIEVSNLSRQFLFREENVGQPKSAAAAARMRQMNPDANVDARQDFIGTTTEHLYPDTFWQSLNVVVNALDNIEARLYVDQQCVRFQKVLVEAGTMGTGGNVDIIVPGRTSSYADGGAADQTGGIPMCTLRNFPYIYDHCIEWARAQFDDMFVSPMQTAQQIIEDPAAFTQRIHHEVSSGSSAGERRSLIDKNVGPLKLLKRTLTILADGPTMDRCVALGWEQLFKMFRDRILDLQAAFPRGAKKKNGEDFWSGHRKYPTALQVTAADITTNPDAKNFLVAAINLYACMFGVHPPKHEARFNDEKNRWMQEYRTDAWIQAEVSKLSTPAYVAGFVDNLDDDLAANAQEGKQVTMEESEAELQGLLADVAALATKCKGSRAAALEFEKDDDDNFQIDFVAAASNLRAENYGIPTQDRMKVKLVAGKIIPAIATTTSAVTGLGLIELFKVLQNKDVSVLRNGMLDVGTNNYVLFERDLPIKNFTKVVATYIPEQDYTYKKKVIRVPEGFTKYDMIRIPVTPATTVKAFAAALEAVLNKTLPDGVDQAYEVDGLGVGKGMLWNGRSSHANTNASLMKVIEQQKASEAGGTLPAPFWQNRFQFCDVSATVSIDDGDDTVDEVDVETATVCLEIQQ
# [3] = molecular target: AMP-activated protein kinase, AMPK (Homo sapiens) (UniProt P54646+O43741+P54619+Q9UGJ0+Q9Y478+Q13131+Q9UGI9); test: AMP-dependent Kinase enzyme assay. An in vitro enzyme assay that detects ADP turnover that is directly proportional to AMPK activity. This uses naive AMPK that is activated during the assay with MK-8722; format: functional; settings: 30 µM
# [4] = molecular target: Sialic acid-binding Ig-like lectin 9 (Homo sapiens) (UniProt Q9Y336); test: Hs-Siglec9 ALPHAscreen SOP 20170721; settings: 10 µM
# [5] = test system: Trypanosoma cruzi; test: Trypanosoma cruzi phosphomannomutase and mannose-1-phosphate guanylyltransferase assay; format: functional; settings: 10 µM
# [6] = molecular target: T2, Arginase-2, mitochondrial (Homo sapiens) (UniProt P78540); test: in vitro enzyme assay to detect the production of urea directly proportional to the activity of Arginase II; format: functional; settings: 33.3 µM; note: in the data most compounds retested in dose-response had high values
# T2 sequence (whole entry): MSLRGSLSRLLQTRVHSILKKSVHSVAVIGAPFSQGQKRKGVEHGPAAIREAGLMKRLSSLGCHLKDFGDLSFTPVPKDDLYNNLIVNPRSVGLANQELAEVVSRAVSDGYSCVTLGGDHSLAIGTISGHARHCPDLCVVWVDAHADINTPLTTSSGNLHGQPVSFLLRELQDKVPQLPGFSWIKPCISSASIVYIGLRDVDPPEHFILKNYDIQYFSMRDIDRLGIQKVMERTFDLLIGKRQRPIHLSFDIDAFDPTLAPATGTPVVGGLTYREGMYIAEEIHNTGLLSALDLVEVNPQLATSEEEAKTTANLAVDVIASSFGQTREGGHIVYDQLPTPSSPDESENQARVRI
# [7] = molecular target: T3, Proteasome subunit beta (Trypanosoma cruzi) (UniProt O96673); test: Trypanosoma cruzi proteasome chymotrypsin-like activity (TcProtChymo) assay.; note: in the data most compounds retested in dose-response had high values; format: functional; settings: 9.37 µM
# T3 sequence (whole entry): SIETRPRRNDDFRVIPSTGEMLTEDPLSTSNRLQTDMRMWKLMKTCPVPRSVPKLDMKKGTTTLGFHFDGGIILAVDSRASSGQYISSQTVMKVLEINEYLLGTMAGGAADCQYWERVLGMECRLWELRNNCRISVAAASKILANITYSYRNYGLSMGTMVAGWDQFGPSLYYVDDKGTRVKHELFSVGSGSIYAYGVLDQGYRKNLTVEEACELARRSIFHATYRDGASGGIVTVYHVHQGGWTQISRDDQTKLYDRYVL
# [8] = organism: Homo sapiens; test: To identify inhibition of the IFN signalling (Jak-Stat) pathway via expression of an eGFP reporter gene under the control of an IFN-stimulated response element (ISRE) containing MxA promoter.; format: functional; settings: 30 µM
# [9] = molecular target: T4, Tyrosyl-tRNA synthetase, putative (Trypanosoma cruzi (strain CL Brener)) (UniProt Q4DSP6); test: Trypanosoma cruzi tyrosyl tRNA synthetase (TcYRS) _High Tyrosine SOP; format: functional; settings: 30 µM; note: in the data most compounds retested in dose-response had high values
# T4 sequence (whole entry): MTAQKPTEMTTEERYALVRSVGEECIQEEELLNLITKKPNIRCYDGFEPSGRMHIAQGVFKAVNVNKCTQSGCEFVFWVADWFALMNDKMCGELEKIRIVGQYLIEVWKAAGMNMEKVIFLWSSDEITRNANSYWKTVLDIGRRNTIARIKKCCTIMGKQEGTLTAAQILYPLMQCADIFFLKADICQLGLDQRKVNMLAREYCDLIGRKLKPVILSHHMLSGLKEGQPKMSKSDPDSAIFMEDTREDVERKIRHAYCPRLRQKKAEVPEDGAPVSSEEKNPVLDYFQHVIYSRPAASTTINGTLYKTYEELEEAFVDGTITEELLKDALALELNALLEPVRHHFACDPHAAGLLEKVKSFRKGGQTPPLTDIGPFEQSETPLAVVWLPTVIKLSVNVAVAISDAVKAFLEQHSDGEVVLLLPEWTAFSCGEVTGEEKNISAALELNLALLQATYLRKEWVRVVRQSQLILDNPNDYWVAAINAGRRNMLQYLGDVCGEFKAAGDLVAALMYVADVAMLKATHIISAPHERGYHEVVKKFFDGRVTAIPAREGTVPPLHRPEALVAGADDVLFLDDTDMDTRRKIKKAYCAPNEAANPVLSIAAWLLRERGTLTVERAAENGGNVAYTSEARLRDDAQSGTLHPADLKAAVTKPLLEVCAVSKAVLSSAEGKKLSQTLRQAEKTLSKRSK
# [10] = molecular target: T4, Tyrosyl-tRNA synthetase, putative (Trypanosoma cruzi (strain CL Brener)); test: Trypanosoma cruzi tyrosyl tRNA synthetase (TcYRS) SOP; format: functional; settings: 30 µM
# [11] = molecular target: Chromo domain-containing protein 1 (Saccharomyces cerevisiae (strain ATCC 204508 / S288c) (Baker's yeast)) (UniProt P32657); test: ScCHD-1 Enzyme Inhibition Assay; format: functional; settings: 30 µM; note: in the data most compounds retested in dose-response had high values
# Sequence of Chromo domain-containing protein 1 (Saccharomyces cerevisiae (strain ATCC 204508 / S288c) (Baker's yeast)) (P32657 whole entry, the tested form may be a part): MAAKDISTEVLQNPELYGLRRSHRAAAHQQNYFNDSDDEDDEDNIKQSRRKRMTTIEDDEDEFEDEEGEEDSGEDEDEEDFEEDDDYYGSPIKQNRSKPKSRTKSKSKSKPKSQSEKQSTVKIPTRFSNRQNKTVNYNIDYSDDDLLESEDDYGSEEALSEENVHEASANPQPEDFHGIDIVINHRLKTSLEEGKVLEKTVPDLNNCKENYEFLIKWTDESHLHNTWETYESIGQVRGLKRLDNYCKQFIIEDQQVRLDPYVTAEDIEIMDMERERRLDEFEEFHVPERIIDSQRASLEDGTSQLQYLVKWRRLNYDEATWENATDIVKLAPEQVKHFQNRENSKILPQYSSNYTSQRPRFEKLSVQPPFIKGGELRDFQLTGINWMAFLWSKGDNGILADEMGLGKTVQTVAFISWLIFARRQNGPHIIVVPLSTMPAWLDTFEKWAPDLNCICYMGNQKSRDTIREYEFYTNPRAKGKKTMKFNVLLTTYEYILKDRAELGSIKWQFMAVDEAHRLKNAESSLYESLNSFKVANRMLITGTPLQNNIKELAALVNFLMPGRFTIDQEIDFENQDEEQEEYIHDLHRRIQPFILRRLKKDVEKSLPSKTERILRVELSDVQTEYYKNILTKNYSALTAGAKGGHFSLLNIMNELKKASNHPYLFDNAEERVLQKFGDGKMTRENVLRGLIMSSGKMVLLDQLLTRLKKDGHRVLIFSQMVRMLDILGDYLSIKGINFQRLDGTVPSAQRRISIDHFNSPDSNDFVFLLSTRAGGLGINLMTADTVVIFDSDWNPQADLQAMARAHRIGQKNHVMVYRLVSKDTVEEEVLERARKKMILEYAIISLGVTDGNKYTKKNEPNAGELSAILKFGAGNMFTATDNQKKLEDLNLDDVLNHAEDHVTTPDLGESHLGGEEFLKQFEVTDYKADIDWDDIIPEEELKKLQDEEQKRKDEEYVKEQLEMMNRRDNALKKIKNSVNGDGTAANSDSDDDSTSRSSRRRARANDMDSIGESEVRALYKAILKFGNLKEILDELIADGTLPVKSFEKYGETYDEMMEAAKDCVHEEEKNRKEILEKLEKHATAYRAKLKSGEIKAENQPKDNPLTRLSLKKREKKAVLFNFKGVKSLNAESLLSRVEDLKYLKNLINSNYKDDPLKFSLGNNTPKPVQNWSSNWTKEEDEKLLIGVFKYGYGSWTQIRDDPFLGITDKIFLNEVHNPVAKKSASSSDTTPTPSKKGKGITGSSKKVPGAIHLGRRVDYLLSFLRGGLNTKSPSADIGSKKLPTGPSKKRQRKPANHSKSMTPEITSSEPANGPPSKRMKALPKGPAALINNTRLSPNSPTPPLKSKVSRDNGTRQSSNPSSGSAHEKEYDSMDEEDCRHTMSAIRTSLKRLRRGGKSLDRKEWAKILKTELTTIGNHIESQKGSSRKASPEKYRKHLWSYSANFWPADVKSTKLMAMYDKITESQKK
# Sequence of Protein translocase subunit SecA (Escherichia coli (strain K12)) (P10408 whole entry): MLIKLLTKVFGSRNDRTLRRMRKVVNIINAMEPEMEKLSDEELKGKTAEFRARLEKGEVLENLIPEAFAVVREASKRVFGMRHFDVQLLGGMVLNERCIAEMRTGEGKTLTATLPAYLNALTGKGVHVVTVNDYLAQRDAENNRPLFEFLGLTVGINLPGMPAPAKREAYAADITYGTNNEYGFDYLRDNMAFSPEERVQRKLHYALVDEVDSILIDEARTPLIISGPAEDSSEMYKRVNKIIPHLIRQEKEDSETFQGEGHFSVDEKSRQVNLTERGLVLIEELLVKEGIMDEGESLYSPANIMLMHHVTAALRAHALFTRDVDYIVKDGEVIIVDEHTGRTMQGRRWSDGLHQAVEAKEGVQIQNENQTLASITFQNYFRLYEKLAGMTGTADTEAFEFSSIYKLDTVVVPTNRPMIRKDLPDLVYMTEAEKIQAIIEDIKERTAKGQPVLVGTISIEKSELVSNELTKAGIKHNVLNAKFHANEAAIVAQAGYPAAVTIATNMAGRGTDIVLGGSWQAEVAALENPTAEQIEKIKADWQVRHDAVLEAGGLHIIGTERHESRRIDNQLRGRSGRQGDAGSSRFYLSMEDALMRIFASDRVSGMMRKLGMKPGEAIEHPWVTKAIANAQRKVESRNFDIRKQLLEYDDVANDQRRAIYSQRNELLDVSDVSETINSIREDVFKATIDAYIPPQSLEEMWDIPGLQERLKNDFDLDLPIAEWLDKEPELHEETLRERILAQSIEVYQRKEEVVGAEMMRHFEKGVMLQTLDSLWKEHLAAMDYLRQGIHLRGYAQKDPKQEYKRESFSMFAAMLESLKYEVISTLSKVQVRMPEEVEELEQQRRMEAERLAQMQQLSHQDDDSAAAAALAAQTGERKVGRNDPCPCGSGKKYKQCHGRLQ
# Sequence of Sialic acid-binding Ig-like lectin 9 (Homo sapiens) (Q9Y336 whole entry): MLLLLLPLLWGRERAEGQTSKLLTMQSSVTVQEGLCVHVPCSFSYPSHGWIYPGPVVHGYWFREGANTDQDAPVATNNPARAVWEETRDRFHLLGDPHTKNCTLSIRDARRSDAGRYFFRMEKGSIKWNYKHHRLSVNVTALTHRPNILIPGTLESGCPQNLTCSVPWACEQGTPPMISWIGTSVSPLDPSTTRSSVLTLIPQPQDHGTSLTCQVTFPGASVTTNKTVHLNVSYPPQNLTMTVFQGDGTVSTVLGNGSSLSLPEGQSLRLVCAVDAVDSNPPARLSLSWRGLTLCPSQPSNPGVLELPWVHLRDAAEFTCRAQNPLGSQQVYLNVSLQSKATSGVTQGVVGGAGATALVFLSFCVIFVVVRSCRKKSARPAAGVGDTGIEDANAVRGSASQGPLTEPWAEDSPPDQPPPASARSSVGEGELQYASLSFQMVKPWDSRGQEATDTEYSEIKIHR
Structure (SMILES),Percent Effect [1] [%],Percent Effect [2] [%],Percent Effect [3] [%],Percent Effect [4] [%],Percent Effect [5] [%],Percent Effect [6] [%],Percent Effect [7] [%],Percent Effect [8] [%],Percent Effect [9] [%],Percent Effect [10] [%],Percent Effect [11] [%]
Cc1cnc(CN(Cc2ccccc2)CC(O)c2cccs2)cn1 (stereo not given),0.271,5.41,-2.24,20.3,6.35,41.9,0.772,5.39,-3.23,6.17,-11.6
CN(C(=O)Cn1nc(-c2cccs2)ccc1=O)C1CCS(=O)(=O)C1 (stereo not given),-7.27,0,-37.7,-0.941,-7.3,1.18,14.9,19.4,-5.32,-10.4,-7.9
Cn1cc(C[C@H]2[C@@H](O)CCN2C(=O)C2CC=CC2)cn1,-1.02,7.79,8.48,-3.96,0.69,12.3,17.8,26.4,1.06,14.1,-9.76
COC(=O)c1ccc(C(=O)NS(=O)(=O)c2cncc(Br)c2)cc1,-4.86,0,0.578,3.83,-2.9,-0.952,15.7,26.4,-0.529,2.44,-0.393
CCc1nc(NS(=O)(=O)c2cc(C)ccc2F)no1,-0.155,0,-9.72,8.2,6.13,15.1,3.84,1.84,2.73,6.17,-2.85
CC(C)n1cnc2c1C(C(=O)NCCC#N)N(Cc1ccccc1)CC2 (stereo not given),-5.9,16,-5.79,0.457,4.44,-40,14,-0.451,2.08,15,-7.21
N#Cc1ccc(N2CCN(C(=O)c3cc(C4CC4)[nH]n3)CC2)c(F)c1,-6.31,8.11,-4.12,19.3,5.29,-4.99,-0.179,7.83,4.95,23.2,-7.65
O=C([C@@H]1C[C@@H]2CCN(CCc3ccccc3)C[C@H]2O1)N1CCCC1,1.08,8,15,-9.77,-7.09,8.62,14.7,-9.49,4.25,8.97,0.575
Cc1ncc(C(=O)N2C[C@H]3CC[C@@H]2CN(S(=O)(=O)N(C)C)C3)c(C)n1,-2.89,16,-1.8,16.2,2.82,27.6,17.3,1.16,7.1,16.1,-6.2
CN(C)C(=O)N1C[C@@H]2CC[C@H](C1)N(Cc1ccc3nsnc3c1)C2,-2.91,-1.39,-8.41,-5.35,-2.04,4.42,13.2,-11.8,0,2.56,-0.102
